Experimental findings from ChEMBL document CHEMBL4513216, “Probing the Open Global Health Chemical Diversity Library for Multistage-Active Starting Points for Next-Generation Antimalarials” (ACS Infect Dis, 2020) are described below.

In all, about 68,000 compounds went through this assay and about 2,700 (4%) showed an effect of 50% or more. The sample as a whole holds a higher share of strong results than the screen did.

The test system of this experiment is Plasmodium berghei. In words: Screen against P. berghei liver stage (PbLuc), transformed with Luciferase, at 2uM. Type of experiment: functional, HepG2. Particulars: tested at 2 uM.
Take `O=C(C1CCCCC1)N1CCC2(CCCN2CC2CC2)CC1`: the INHIBITION was found to be 24.15%.
The result for `CCN(CC)C(CNC(=O)c1c(C)noc1C(C)C)c1ccsc1` (stereo unspecified) reads -25.61%; that for `Cc1cccc(Cc2cc(C)nc(C3CCCNC3)c2)c1` (stereo unspecified), -27.54%.
On to `CCCOc1ccc(CC2=NC(C)(CO)CO2)cc1` (stereo unspecified), for which the INHIBITION is listed as -27.61%.
`Cc1n[nH]c(C)c1C1COCCN1C(=O)Cc1cccc(F)c1` (stereo unspecified): the INHIBITION is 13.24%.
As for `Cc1noc(C)c1CN1C[C@@H]2COC[C@H](C(=O)N3CCCCO3)[C@@H]2C1`, the INHIBITION was -60.98%.
Regarding `CC(=O)N[C@@H]1CN(C(=O)c2csc(C(C)C)n2)C[C@H]1C(C)C`, the INHIBITION is 3.62%.
The same measure for `O=C(CCCc1cn[nH]c1)N1C[C@@H](CN2CCCCCC2)[C@@H](CO)C1`: -5.41%.
The same measure for `CCn1c(CC2CCN(C(=O)c3cc(C(C)C)n[nH]3)CC2)n[nH]c1=O`: 3.06%; for `Cc1cc2nc(CO[C@H]3CN(C4CCN(C)CC4)C[C@H]3F)[nH]c2cc1C`: 50.7%.
The same measure for `O=C1CCNc2ncc(-c3ccccc3Cl)cc2CN1C1CC1`: 18.48%; for `COc1ccnc(N2CCN(C(=O)Cc3ccc(C)s3)CC2)n1`: -9.9%; for `Fc1cnc(N2C[C@H]3CCC[C@@]3(COc3ccccn3)C2)nc1`: -27.16%.
With `CC(=O)N1CCC2(CC1)CCN(S(=O)(=O)c1ccccc1)C2`, the INHIBITION is 27.65%.
The same measure for `CCN(CC)c1nc(Nc2cccc(C(=O)O)c2)nc2ccccc12`: 22.51%; for `Oc1coc2cc(OC[C@@H]3CCCN4CCCC[C@H]34)ccc12`: -61.71%; for `O=C1NCCCCC1Sc1nnc(C2CC2)n1C1CC1` (stereo unspecified): 58.24%.
The result for `Cc1ccc(C(=O)N2CC(C(N)=O)O[C@H](C)C2)c(F)c1` (stereo partly specified) reads -41.96%.
For the compound `COc1ccnc(N2CCN(C(=O)N3CCOCC3)CC2)n1`, the INHIBITION stood at 58.05%.
For `COc1ccc(OC)c(C2CCN(C(=O)C3CCS(=O)(=O)CC3)C2)c1` (stereo unspecified), the INHIBITION was determined as -18.57%.
The same measure for `COc1nn(C)c2c1CCCN(S(=O)(=O)c1cccc(C)c1)C2`: 23.43%; for `Cc1cn2nc(N3CCCC3CC(C)(C)C)sc2n1` (stereo unspecified): 29.11%.
As for `CN1CCN(c2cccc(Cl)c2CNCCS(C)(=O)=O)CC1`, the INHIBITION is reported as 4.42%.
As for `Cc1cc(C(=O)NC(CC(C)C)C(=O)Nc2cc[nH]n2)c(C)o1` (stereo unspecified), the INHIBITION was -36.72%.
Regarding `O=C(c1cccc(CO)n1)N1CCCC1c1nc2cc(F)ccc2[nH]1` (stereo unspecified), the INHIBITION was -20.6%.
In the case of `CC(C)c1nnc(NC(=O)CSCc2cc(=O)n3ccccc3n2)s1`, the INHIBITION is listed as 1.87%.
The same measure for `Cc1cnn(CCNCC(=O)Nc2ccc(Cl)cn2)c1`: -1.56%.
Regarding `Cc1nnc([C@]23COC[C@H]2CN(Cc2cccs2)C3)o1`, the INHIBITION is 27.73%.
The same measure for `CC(C)c1nc(CN2CCCC2Cn2cncn2)no1` (stereo unspecified): -13.92%.
The result for `CC(C)N1CCOC(CC(=O)N2CCCN(Cc3ccncc3)CC2)C1` (stereo unspecified) reads 18.22%.
Regarding `COc1ccc(CN2CC[C@H](O)[C@@H]2Cc2cnn(C)c2)cc1`, the INHIBITION is given as -10.92%.
The result for `CCn1c(CN2CCN(C(=O)C3CCC3)CC2)nc2c(F)cccc21` reads 10.22%; that for `CN1CCC(Oc2ccc(NC(=O)c3ccccc3Br)cc2)CC1`, 16.64%.
For `CCN(CC)C(=O)C(c1ccccc1)N1CCn2c(C)nnc2C1` (stereo unspecified), the INHIBITION amounted to 63.95%.
The result for `COc1ccccc1C1(C(=O)N2CCN(CC(C)O)CC2)CC1` (stereo unspecified) reads 58.53%.
With `CC(COc1ccc(F)cc1F)NC(=O)NCCN1CCOCC1` (stereo unspecified), the INHIBITION is -30.55%.
With `COc1cc(C)c(NC(=O)NCCn2cccc2)cc1OC`, the INHIBITION worked out at 74.18%.
The result for `O=C(c1ccsc1)N1CCO[C@@H]2CN(Cc3nccs3)C[C@@H]2C1` reads 41.28%.
Turning to `CCOCCN1CCn2c(C)nnc2C1`, the INHIBITION is recorded as 58.53%.
For `CCc1nn(C)c(Cl)c1CN(CCOC)Cc1cnn(C)c1`, the INHIBITION is listed as -0.41%.
The same measure for `COCC1CN(CC2CC2)Cc2ncn(CC3CC3)c21` (stereo unspecified): -21.31%; for `Cc1occc1C(=O)N1CCC(C(O)c2ccc(F)cc2)CC1` (stereo unspecified): 47.25%.
The result for `N#CCCN(C(=O)CN1CCCC1c1ccsc1)c1ccccc1` (stereo unspecified) reads -37.2%; that for `Cc1ccc2c(c1)CN(CC(=O)NCCc1ccc(F)cc1)CC(C)O2` (stereo unspecified), -16.71%; that for `COc1cccc(-n2nnc(C(=O)N3CCCC(C)C3)c2C)c1` (stereo unspecified), 5.91%.
Regarding `Fc1ccc2c(c1)nc1n2[C@@H](CNCc2nccs2)COC1`, the INHIBITION turned out to be 61.42%.
Regarding `CCc1nc(CN2CCN(C(C)c3nc(C4CC4)no3)CC2)no1` (stereo unspecified), the INHIBITION came out at 13.91%.
Consider `CNC(=O)N1CC[C@H]2N(C)CC[C@@]2(C(=O)Nc2ccccc2)CC1`, for which the INHIBITION was determined as 62.13%.
The same measure for `CC(O)c1cccc(OCc2ccon2)c1` (stereo unspecified): 46.28%; for `CN(C)C[C@H]1OC[C@@H]2CCN(C(=O)c3cccn3C)C[C@@H]21`: 8.65%; for `CN(C)C(=O)c1ccc(NCCNc2ccc3ccccc3n2)nc1`: -37.09%.
The same measure for `CC(=O)N1CCOC(c2cc(N3CC(O)C3)nc(C)n2)C1` (stereo unspecified): 18.8%; for `COC1CC2(CCN(Cc3nccn3C)CC2)C1`: 52.66%.
As to `CCc1nc(N2CCN(c3ncccn3)CC2)c2cnn(C)c2n1`, the INHIBITION was determined as 51.48%.
Turning to `O=C(NCC(F)(F)F)C1CCC(=O)N(C2CCCC2)C1` (stereo unspecified), the INHIBITION is 9.13%.
The same measure for `CNS(=O)(=O)c1ccc(CNC(=O)NCC2CCCO2)cc1` (stereo unspecified): 39.32%; for `COCCNc1nc2c(c(NCC3CCOC3)n1)CCNCC2` (stereo unspecified): 58.53%.
With `O=C(CS(=O)(=O)c1ccc(Cl)cc1)NC1CCCc2ccccc21` (stereo unspecified), the INHIBITION is given as 44.37%.
With `CC(C)c1ccc(NS(=O)(=O)C=c2[nH]c(=O)n3cccc3c2=O)cc1`, the INHIBITION turned out to be 9.43%.
The same measure for `CCS(=O)(=O)CCN1CCN(C2CCC(C(C)C)CC2)CC1` (stereo unspecified): 20.83%; for `c1cnc(N2CCC3(CCN(Cc4cccnc4)CC3)CC2)nc1`: 45.82%; for `Cn1ncnc1CNC1CCCc2cc(F)ccc21` (stereo unspecified): -9.03%.
`CSCCC(C)(O)CNS(=O)(=O)Cc1cccc(C)c1` (stereo unspecified): the INHIBITION was -40.82%.
The result for `Cc1nc2ccccc2nc1CN1CCCC1Cn1cncn1` (stereo unspecified) reads 53.72%; that for `O=C(COCc1ccccc1)N1CCC(OCc2cccnc2)CC1`, 34.34%; that for `CCN(CCNC(=O)C1CCN(C(C)=O)CC1)c1ccccc1C`, 31.13%.
The same measure for `CC(C1CC1)N(C(=O)NCCCn1nc2ccccn2c1=O)C1CC1` (stereo unspecified): 1.07%.
The same measure for `CCc1nc(CN2CCCN(c3ncnc4ccccc34)CC2)no1`: -50.34%; for `C[C@]1(O)CCN(Cc2ncccc2F)C[C@@H]1Oc1ccccc1`: 51.99%; for `COCCN(CC1CC1)c1nc(CCN)nc2sc(C)c(C)c12`: 13.65%.
For `CCn1ccnc1CN1CCCN(C(=O)c2cc[nH]n2)CC1`, the INHIBITION is recorded as 0.74%.
In the case of `CC(Cn1cccn1)NC(=O)Nc1ccc(N(C)C)nc1` (stereo unspecified), the INHIBITION is on record as 5.96%.
As for `COc1cccc(CN2CCCC2c2c(C)nn(C)c2C)c1` (stereo unspecified), the INHIBITION came out at 61.53%.
The same measure for `O=C(COc1coc(CN2CCCCC2)cc1=O)Nc1cccc(Cl)c1`: -13.13%; for `O=C(NCCn1ccnc1)c1ccn(-c2cccc(F)c2)n1`: 8.37%.
As to `NCCn1nc(C2CCN(Cc3ccccc3)C2)c2nccnc21` (stereo unspecified), the INHIBITION was 8.26%.
The same measure for `O=C1CC(NS(=O)(=O)N2CCOCC2)CN1Cc1ccccc1` (stereo unspecified): 21.22%; for `O=C(NCCC1=CCCCC1)c1ccc(-n2cccc2)nc1`: 46.17%.
With `COc1ccc(Cl)cc1NCC(=O)NCCNc1cnccn1`, the INHIBITION came to 55.7%.
Regarding `Cc1ccc(C(N)c2cccc(S(C)(=O)=O)c2)cc1` (stereo unspecified), the INHIBITION was found to be 54.92%.
Take `O=C(NC1CC1)c1cc(NC(=O)N2CCOCC2)ccc1Cl`: the INHIBITION is given as 64.9%.
The result for `CS(=O)(=O)N1CCCC12CCCN(C(=O)c1ccno1)C2` (stereo unspecified) reads 7.3%.
The result for `COc1ccc(C)cc1CN(C)CCCNS(C)(=O)=O` reads -81.99%; that for `Cc1ncsc1CCN(C)C(=O)CN1CCCCC1=O`, 17.2%; that for `Cc1nc(-c2ccccc2)n(CC(=O)NCC(C)C)n1`, 26.4%.
`Cc1nc(C(=O)N2CCCCC2c2ccc(CN(C)C)cc2)c(C)o1` (stereo unspecified): the INHIBITION stood at 46.21%.
The result for `CCNC(=O)C1(Cc2cc(-c3ccc(C)cc3)no2)CCCN(C)C1` (stereo unspecified) reads -40.35%; that for `O=C(C1CCCC1)N1C[C@@H]2CCN(c3cccnc3)C[C@@H]2C1`, -3.25%; that for `Cc1cc(N2CCCC2)c(C#N)c(C)n1`, -27.68%.
The result for `CC(C)Oc1ncnc2c1CCN(Cc1ccco1)CC2` reads 27.44%; that for `CCCN1CCN(C(=O)Cn2nc(C(F)(F)F)c(Br)c2C2CC2)CC1`, -3.36%; that for `COc1ccc2c(c1)C1(CCN(Cc3nccs3)CC1)N(C)CC2`, 13.75%.
Take `O=C(c1cccc(F)c1)N1CC[C@H]2[C@H]1CCN2CC1CCOCC1`: the INHIBITION is on record as 13.04%.
The result for `Cc1ccc2c(c1)C(=O)NCC1(CCN(Cc3ccccc3)CC1)O2` reads 34.9%; that for `Cc1cnn(CCNCc2cccnc2)c1`, 0.9%.
The same measure for `CN(C)CCn1c2c(ccc1=O)CCN(C(=O)c1ccoc1)CC2`: 17.31%; for `COCCC1(C(=O)O)CCCN(Cc2cc3c(cc2C)OCO3)C1` (stereo unspecified): -48.91%; for `Cc1nc(C)n(C2CCCN(C(=O)c3cscn3)C2)n1` (stereo unspecified): -13.94%.
Turning to `CN(C)c1cc(C(=O)NCC2(c3cccc(F)c3)CCOCC2)ccn1`, the INHIBITION worked out at 15.38%.
The same measure for `O=C(c1ccccn1)N1CCCC(c2ncncc2-c2ccncc2)C1` (stereo unspecified): 39.9%; for `CCN(C)Cc1cccc(CNC(=O)CSCc2ccncc2)c1`: -56.58%; for `O=C(c1cccnc1)N1CCC2(CC1)CN(c1ccccn1)CCO2`: -1.81%.
`CCc1nc(CC(=O)N2CCC(C(=O)N3CCCC3)CC2)cs1`: the INHIBITION is -30.23%.
For `O=C(NCCc1cc(F)ccc1F)NCC(O)C1CC1` (stereo unspecified), the INHIBITION is recorded as 30.69%.
The result for `Cc1cc(F)ccc1N1CCC(N2C[C@@H](C)[C@@](C)(O)C2)CC1` reads 67.28%; that for `CCNC(=O)C1CCN(Cc2csc(-c3ccc(C)o3)n2)CC1`, 50.12%.
